Measured values from ChEMBL document CHEMBL4513216, “Probing the Open Global Health Chemical Diversity Library for Multistage-Active Starting Points for Next-Generation Antimalarials” (ACS Infect Dis, 2020).
Hit rate of the full screen: of about 65,000 compounds, about 2,100 (3.2%) showed an effect of 50% or more. The median lay at about -52%. The full list was thinned out, with strong results kept by preference.

What follows are molecules tested on Plasmodium falciparum (assay: Screen against P. falciparum Asexual Blood Stage (ABS), at 5uM). Settings: tested at 5 uM.
Type: functional, Dd2
With `CC(C)NC(=O)[C@H]1CN(Cc2ccccc2)C[C@@H]1C(=O)c1ccccc1` the INHIBITION was -90.6%. In the case of `CN(C)c1nccc(N(C)C2CCN(CC3CCOC3)CC2)n1` (configuration not stated), the INHIBITION is reported as -4.08%. With `COCCN1CCC2(COCc3cnc(N(C)C)nc32)C1` (configuration not stated) the INHIBITION was -35.3%. Work on `CN(c1ncccc1C#N)C1CCN(CCc2ccncc2)CC1` yielded an INHIBITION of 30.8%. `Cc1cc(CN2CC[C@H]3C(=O)N(c4ccsc4)CCO[C@H]3C2)no1` was tested, and the INHIBITION was -34.2%. `O=C(Cc1csc(-c2ncccn2)n1)N1CCN2CCCCC2C1` (configuration not stated) was tested, and the INHIBITION was -23.4%. With `Fc1ccc(CNC2CCN(CCc3ccncc3)CC2)cc1F` the INHIBITION was 89.8%. Molecule `Cc1noc(C)c1CN1C[C@H]2CN(Cc3cccc(F)c3)C[C@H]2C1` has an INHIBITION of 55.4%. `COc1c(C)cnc(CN(C)C2CCCCC2)c1C` was tested, and the INHIBITION was 76.7%. Work on `CCn1c(C)nnc1CN(C)C1CCN(CCOc2ccccc2)C1` (configuration not stated) yielded an INHIBITION of -23.4%. Molecule `COCCNC(=O)[C@@]12CCO[C@@H]1CCN(Cc1ccncc1)C2` has an INHIBITION of -51.1%. Work on `Cn1cnc(S(=O)(=O)N2C[C@H]3CN(Cc4ccccn4)C[C@H]3C2)c1` yielded an INHIBITION of -85.5%. `CN1C(=O)C2(CCNCC2)c2cc(F)ccc21` gave an INHIBITION of -85.9%. `Cc1noc(C)c1CN1CC[C@@H]2O[C@H](COCC3CC3)CC[C@@H]21` gave an INHIBITION of -4.95%. `Brc1ccc(CN2CCC(NCc3ncc[nH]3)CC2)cc1` was tested, and the INHIBITION was 83.5%. `CCN1CCCC12CCN(Cc1cccnc1OC)CC2` gave an INHIBITION of -69.1%. With `CCc1ccc(CN2CC[C@@H]3NC(=O)CC[C@@H]32)o1` the INHIBITION was 11.1%. For `CN(C)c1ncc2c(c1C(=O)O)CCN(Cc1ccco1)C2`, the INHIBITION was -111%. Molecule `CO[C@H]1CN(C(C)C)C[C@@H]1NC(=O)Nc1ccc(C(F)(F)F)cc1` has an INHIBITION of 71.5%. `Cc1nnc(N2CCNCC2)c(C(N)=O)c1C` gave an INHIBITION of -11.3%. For `NC(=O)CN1CCCN(C(=O)Cc2ccc3ccccc3c2)CC1`, the INHIBITION was -22.8%. Work on `CCCN1CCN(C(=O)c2cccc(C)n2)[C@H]2CS(=O)(=O)C[C@H]21` yielded an INHIBITION of -129%. With `Fc1cccc(O[C@@H]2C[C@H]3CN(Cc4ccccn4)CCN3C2)c1` the INHIBITION was -29.8%. For `Clc1cc(Cl)cc(CN2CCC(NCc3ncc[nH]3)CC2)c1`, the INHIBITION was 84.7%. `CCOc1ccc(C2SCC(=O)Nc3c2c(=O)[nH]n3C(CC)CC)cc1` (configuration not stated) was tested, and the INHIBITION was -144%. With `COC(=O)CCC(=O)NC(C)Cc1ccccc1Br` (configuration not stated) the INHIBITION was -63.4%. For `O=C(Cc1ccccn1)N1C[C@H]2CN(Cc3ccccn3)C[C@H]2C1`, the INHIBITION was -68.5%. `CN1CCN(C[C@H]2CN3CC[C@H]2C[C@@H]3CNC(=O)c2ccco2)CC1` showed an INHIBITION of -59.7%. `O=C1CC2(CCN(Cc3ccncc3)C2)CN1c1cccc(F)c1` (configuration not stated) showed an INHIBITION of -17.3%. With `Cc1ccnc(CC(C)N(C)Cc2ccc3c(c2)OCCO3)c1` (configuration not stated) the INHIBITION was -56.5%. For `Cc1cc(Cc2ccccc2)cc(C2CCCNC2)n1` (configuration not stated), the INHIBITION was 76.1%. For `c1ccc(CN2C[C@@H]3COC[C@]3(COCc3ccncc3)C2)nc1`, the INHIBITION was -47.9%. `Cc1cccc(CNC2CCN(CCc3ccncc3)CC2)c1C` showed an INHIBITION of 76.3%. `Cc1cnccc1N1CCN(C[C@]2(O)CCCN3CCCC[C@@H]32)CC1` showed an INHIBITION of 75%. `CNc1ncccc1CN1CCN2CCN(C)CC2C1` (configuration not stated) gave an INHIBITION of -92.1%. For `O=C(Cc1ccccn1)N1CCN2C[C@H](Oc3cncnc3)C[C@H]2C1`, the INHIBITION was -1.9%. `O[C@@H]1CC(CNCc2ccc(Cl)cc2)(COc2cccnc2)C[C@@H]1O` (some centres not stated) was tested, and the INHIBITION was 70.3%. For `O=C1CCC2(CCN(Cc3ccc(F)cc3)CC2)N1CCN1CCCC1`, the INHIBITION was 84.6%. `C[C@H]1C[C@@H]2CCN(Cc3ccccn3)C[C@H]2O1` was tested, and the INHIBITION was -59.7%. For `c1ccc(C2CN(C3CC3)CC3(CCN(Cc4cscn4)CC3)C2)cc1` (configuration not stated), the INHIBITION was 80.4%. `c1ccc(CN2C[C@@H]3CCCO[C@@H]3[C@H](Nc3ccccn3)C2)nc1` was tested, and the INHIBITION was 18.5%. In the case of `O=C(c1ccco1)N1CCN2C[C@H](Oc3cncnc3)C[C@H]2C1`, the INHIBITION is reported as -20.6%. `NC1(c2nc(-c3ccccc3)cc(=O)[nH]2)CCCCC1` gave an INHIBITION of -0.415%. `OCCN1CCOC2(CCCN(c3ncccn3)C2)C1` (configuration not stated) showed an INHIBITION of -14.1%. With `Cc1cc(NC2CC3(CCN(Cc4cscn4)C3)C2)ncn1` (configuration not stated) the INHIBITION was 19.4%. Work on `c1cncc(N2CCOCC3(CN(Cc4cccs4)CCO3)C2)c1` (configuration not stated) yielded an INHIBITION of -41%. For `COc1ccc2c(c1)c(C(=O)Nc1nnn[nH]1)cn2C`, the INHIBITION was 10.8%. For `CN(C)C(=O)CN1CCN(C(=O)Cc2csc(-c3ncccn3)n2)CC1`, the INHIBITION was 6.7%. With `CC(C)N1CCC2(CC1)C(=O)N(c1cccnc1)c1c(F)cccc12` the INHIBITION was 49.8%. In the case of `c1cc(CN2CCO[C@@H]3CNC[C@@H]32)co1`, the INHIBITION is reported as -38.2%. With `O=C(NCC(F)(F)F)C1=NOC2(CCCNC2)C1` (configuration not stated) the INHIBITION was -61.4%. `CC(C)NC(=O)[C@H]1C[C@H]2NCCO[C@@H]2C1` was tested, and the INHIBITION was -33.9%.
